# Results from the antibiotic and cytotoxicity screens of Wong et al. (2023).
# The campaign covered roughly 39,000 compounds. About 3,300 (8.5%) were called active. The sample as a whole holds a higher share of actives than the screen did.
# Tested on: HepG2
# Assay: cytotoxicity call (relative viability < 0.9)
# Conditions: 10 µM
row,SMILES,cytotoxicity call
1,C[C@H](CO)N1C[C@H](C)[C@@H](CN(C)Cc2ccc(C(F)(F)F)cc2)Oc2c(NC(=O)NC3CCCCC3)cccc2C1=O,inactive
2,C=CC[C@@H](CC(=O)N(CCO)Cc1ccccc1)C(=O)N[C@@H](COC(=O)[C@H](CC=C)CC(=O)OC(C)(C)C)Cc1c[nH]c2ccccc12,inactive
3,CNC(=O)C(=O)NC[C@H]1CCCN1S(=O)(=O)c1cccs1,inactive
4,CCCNC(=O)N1C[C@H]2[C@@H](c3ccccc31)[C@H](CO)N2C(=O)CN1CCOCC1,inactive
5,O=C(CCCCCCC(=O)Nc1ccc([C@@H]2O[C@H](CSc3nc(-c4ccccc4)c(-c4ccccc4)o3)C[C@H](c3ccccc3)O2)cc1)NO,inactive
6,CC(C)=C[C@H]1[C@@H](c2nc3ccc(Br)cc3[nH]2)C1(C)C,inactive
7,C[C@H]1CCCCO[C@@H](CN(C)C(=O)C2CCCCC2)[C@@H](C)CN([C@@H](C)CO)C(=O)c2cc(NC(=O)Nc3ccccc3)ccc2O1,inactive
8,COCC#Cc1ccc2c(c1)O[C@H](CN(C)C(=O)Nc1ccc(OC)cc1)[C@H](C)CN([C@H](C)CO)S2(=O)=O,inactive
9,CO[C@H]1O[C@H](CO)[C@@H](OC(=O)Nc2ccc3c(c2)OCO3)[C@H](OC(=O)Nc2ccc3c(c2)OCO3)[C@@H]1OC(=O)Nc1ccc2c(c1)OCO2,active
10,CCC(=O)Nc1ccc(Cl)cc1,inactive
11,C[C@@H]1CN([C@H](C)CO)C(=O)c2cccc(NS(=O)(=O)c3cccs3)c2O[C@@H]1CN(C)S(=O)(=O)c1cn(C)cn1,inactive
12,C[C@@H]1CN([C@H](C)CO)C(=O)c2cc(C3=CCCC3)cnc2O[C@@H]1CN(C)C(=O)Nc1ccc(C(F)(F)F)cc1,active
13,COc1ccc(NC(=O)N(C)C[C@@H]2Oc3ccc(NS(=O)(=O)c4c(C)noc4C)cc3C(=O)N([C@@H](C)CO)C[C@H]2C)cc1,inactive
14,C[C@H]1CC/C=C\[C@H]2O[C@@]34C=CCN(CCN5CCOCC5)C(=O)[C@H]3N(CCO)C(=O)[C@@H]4[C@@H]2C(=O)O1,inactive
15,O=C(C[C@H]1CC[C@H]2[C@@H](COC[C@@H](O)CN2S(=O)(=O)c2ccccc2)O1)NCCN1CCCCC1,inactive
16,O=C(C[C@@H]1C=C[C@H](NS(=O)(=O)c2ccc(F)cc2)[C@H](CO)O1)N1CCC(Cc2ccccc2)CC1,inactive
17,C[C@H]1CN([C@@H](C)CO)C(=O)Cc2cc(NC(=O)CCN3CCOCC3)ccc2O[C@@H]1CN(C)Cc1ccncc1,inactive
18,N=C(N)c1ccc(OCCCCCOc2ccc(C(=N)N)cc2)cc1.O=S(=O)(O)CCO.O=S(=O)(O)CCO,active
19,C[C@H]1CCCCO[C@@H](CN(C)Cc2ccc(C(F)(F)F)cc2)[C@@H](C)CN([C@@H](C)CO)C(=O)c2cc(NS(=O)(=O)c3ccc(F)cc3)ccc2O1,inactive
20,COc1ccc(CNC(=O)N(C)C[C@@H]2OCc3ccccc3-c3c(n(C)c4ccccc34)C(=O)N([C@@H](C)CO)C[C@@H]2C)cc1,inactive
21,COc1ccc(CN(C)C[C@H]2OCCCC[C@@H](C)Oc3ccc(NS(=O)(=O)c4ccc(C)cc4)cc3C(=O)N([C@H](C)CO)C[C@H]2C)cc1,inactive
22,C[C@@H]1CN([C@H](C)CO)C(=O)Cc2cc(NC(=O)NC3CCCCC3)ccc2O[C@H]1CN(C)Cc1ccc(C(F)(F)F)cc1,inactive
23,CC(=O)N1CCC(C(=O)N2CCC(n3cc(C(C)(C)N)nn3)CC2)CC1,inactive

row,SMILES,cytotoxicity call
1,COCC(=O)Nc1ccc2c(c1)OC[C@H](C)N(C(=O)Cc1cccnc1)C[C@@H](C)[C@H](OC)CN(C)C2=O,inactive
2,C[C@@H]1CN([C@@H](C)CO)C(=O)c2cccc(NC(=O)CCCCCC(=O)Nc3ccccc3N)c2O[C@H]1CN(C)C(=O)Nc1ccccc1,inactive
3,O=C(C[C@@H]1CC[C@H]2[C@@H](COC[C@H](O)CN2C(=O)Nc2cccc(Cl)c2)O1)NCCCN1CCOCC1,inactive
4,C[C@@H]1CN([C@@H](C)CO)C(=O)c2cccc(NC(=O)Nc3ccc(C(F)(F)F)cc3)c2O[C@H]1CN(C)C(=O)NC1CCCCC1,active
5,N=C(N)NCCC[C@@H]1NC(=O)[C@@H](N)CSSC[C@@H](C(=O)O)NC(=O)[C@H](CC(=O)O)NC(=O)[C@@H]2CCCN2C(=O)CNC(=O)[C@H](CCCCN)NC(=O)[C@H](CC(=O)O)NC(=O)CNC1=O,inactive
6,COCC(=O)NC1CCN(C2CCNCC2)CC1,inactive
7,CCOCc1c[nH]c(=O)[nH]c1=O,inactive
8,C[C@@H]1CN([C@@H](C)CO)C(=O)c2cc(NS(=O)(=O)c3cccs3)ccc2O[C@@H]1CN(C)C(=O)Nc1cccc2ccccc12,inactive
9,C[C@@H]1CCCCO[C@@H](CN(C)Cc2ccc(Cl)c(Cl)c2)[C@@H](C)CN([C@H](C)CO)C(=O)c2cc(NC(=O)Nc3ccc(F)cc3)ccc2O1,inactive
10,COc1c2occc2cc2ccc(=O)oc12,active
11,C#CC1(O)CCC2C3CCC4=C(CCC(=O)C4)C3CCC21C (configuration not stated),inactive
12,c1ccc2[nH]c(-c3ccncc3)nc2c1,inactive
13,C[C@H]1CN([C@@H](C)CO)C(=O)c2cccc(NC(=O)c3ccc(-c4nccs4)cc3)c2O[C@@H]1CN(C)S(=O)(=O)c1cn(C)cn1,inactive
14,C[C@H](CO)N1C[C@H](C)[C@H](CN(C)Cc2ccc(Cl)c(Cl)c2)Oc2ccc(NC(=O)C3CCCCC3)cc2CC1=O,inactive
15,Cc1ccc2c(c1)/C(=C/c1ccncc1)c1cc3ccccc3nc1-2,active
16,O=c1[nH]cc(N2CCCCC2)c(=O)[nH]1,inactive
17,C[C@H]1CN([C@@H](C)CO)C(=O)Cc2cc(NC(=O)Nc3ccc(F)cc3)ccc2O[C@H]1CN(C)CC1CCCCC1,active
18,C[C@@H](O[C@H]1OCCN(Cc2n[nH]nc2CN(C)C)[C@H]1c1ccc(F)cc1)c1cc(C(F)(F)F)cc(C(F)(F)F)c1,active
19,Cc1cc(C(=O)Nc2cccc3c2O[C@H](CN(C)S(=O)(=O)c2c(C)noc2C)[C@H](C)CN([C@H](C)CO)C3=O)n(C)n1,inactive
20,O=C(OC[C@H]1O[C@@H](OC(=O)c2cc(O)c(O)c(O)c2)[C@H](O)[C@@H](OC(=O)c2cc(O)c(O)c(O)c2)[C@@H]1O)c1cc(O)c(O)c(O)c1,active
21,CO[C@@H]1CN(C)C(=O)c2ccc(NC(=O)c3cc(C)on3)cc2OC[C@@H](C)N(C(=O)C2CCC2)C[C@H]1C,inactive
22,CC(=O)Oc1cccc(O)c1,inactive
23,CN[C@@H]1[C@@H](O)[C@@H](O[C@@H]2[C@@H](O)[C@H](O[C@H]3O[C@H]([C@@H](C)NC)CC[C@H]3N)[C@@H](N)C[C@H]2N)OC[C@]1(C)O,inactive

row,SMILES,cytotoxicity call
1,C[C@H]1CN([C@@H](C)CO)C(=O)c2cc(NC(=O)CCC(F)(F)F)ccc2O[C@@H]1CN(C)Cc1ccc(Oc2ccccc2)cc1,inactive
2,CN1CCN(C(=O)C[C@@H]2CC[C@H]3[C@@H](COc4ccc(NC(=O)c5cccs5)cc4C(=O)N3C)O2)CC1,inactive
3,C[C@H](O)C#Cc1ccc2c(c1)O[C@@H](CN(C)C(=O)C1CCCCC1)[C@@H](C)CN([C@@H](C)CO)S2(=O)=O,inactive
4,CCC(C(C)O)n1ncn(-c2ccc(N3CCN(c4ccc(OCC5COC(Cn6cncn6)(c6ccc(F)cc6F)C5)cc4)CC3)cc2)c1=O (configuration not stated),active
5,C[C@@H]1CN([C@@H](C)CO)C(=O)Cc2cc(NC(=O)Nc3ccc(C(F)(F)F)cc3)ccc2O[C@@H]1CN(C)Cc1ccc(Cl)c(Cl)c1,active
6,COc1ccc(S(=O)(=O)N(C)C[C@H]2Oc3ccc(NC(=O)NC(C)C)cc3CC(=O)N([C@@H](C)CO)C[C@H]2C)cc1,inactive
7,C[C@@H]1CN([C@H](C)CO)C(=O)c2cc(NC(=O)Nc3cccc4ccccc34)ccc2O[C@@H](C)CCCCO[C@H]1CN(C)C(=O)NC1CCCCC1,active
8,C[C@@H]1CN([C@H](C)CO)C(=O)Cc2cc(NC(=O)Cn3cnnn3)ccc2O[C@H]1CN(C)CC1CC1,inactive
9,CC(C)NC(=O)N(C)C[C@H]1Oc2ccc(NC(=O)Cc3ccccc3)cc2C(=O)N([C@H](C)CO)C[C@H]1C,inactive
10,C[C@@H]1CN([C@H](C)CO)C(=O)c2cc(NC(=O)c3ccncc3)ccc2O[C@@H](C)CCCCO[C@H]1CN(C)S(=O)(=O)c1cn(C)cn1,inactive
11,C[C@@H]1CN([C@@H](C)CO)C(=O)c2cc(NC(=O)NC3CCCCC3)ccc2O[C@@H](C)CCCCO[C@H]1CN(C)Cc1ccncc1,inactive
12,C[C@@H]1CCCCO[C@@H](CN(C)Cc2ccc3c(c2)OCO3)[C@@H](C)CN([C@H](C)CO)C(=O)c2cc(NC(=O)Nc3ccc(C(F)(F)F)cc3)ccc2O1,active
13,C[C@H](CO)N1C[C@H](C)[C@H](CN(C)S(=O)(=O)c2ccc(Cl)cc2)Oc2c(NC(=O)Nc3ccc(C(F)(F)F)cc3)cccc2C1=O,inactive
14,C[C@H](CO)N1C[C@H](C)[C@H](CN(C)C(=O)Nc2cccc3ccccc23)Oc2ncc(-c3cc4ccccc4o3)cc2C1=O,inactive
15,C[C@@]1(NC(=O)Cc2ccc(S(=O)(=O)N3CCOCC3)s2)CCS(=O)(=O)C1,inactive
16,O=C(C[C@H]1C[C@@H]2c3cc(NC(=O)c4ccc5c(c4)OCO5)ccc3O[C@@H]2[C@@H](CO)O1)NCC(F)(F)F,inactive
17,C[C@@H]1CN([C@H](C)CO)C(=O)Cc2cc(NC(=O)CCCCCC(=O)Nc3ccccc3N)ccc2O[C@H]1CN(C)Cc1ccc(-c2ccccc2)cc1,inactive
18,C[C@@H]1CN([C@@H](C)CO)C(=O)c2c(c3ccccc3n2C)-c2ccccc2CO[C@@H]1CN(C)C(=O)Nc1ccc(-c2ccccc2)cc1,inactive
19,C[C@@H]1CCCCO[C@H](CN(C)Cc2ccc(C(F)(F)F)cc2)[C@H](C)CN([C@H](C)CO)C(=O)c2cc(NC(=O)C3CCCCC3)ccc2O1,inactive
20,CC(C)[C@@H](N)C(=O)O,inactive
21,C[C@@H]1CCCCO[C@H](CN(C)C(=O)Nc2ccc(F)cc2)[C@@H](C)CN([C@H](C)CO)C(=O)c2cc(NC(=O)C3CCCCC3)ccc2O1,inactive
